G9a inh – qHTS Assay for Inhibitors of Histone Lysine Methyltransferase G9a; Histone-lysine N-methyltransferase EHMT2 (Homo sapiens), Q96KQ7; G9a H3K9 monomethylation, AlphaScreen, 2 h; Potency, µM (highest dose often 102 µM), without a hit: top-dose activity, negative = inhibition, hits mostly inhibitors; actives 8.8% (n = 350,000); also: potency is read from the fitted curve at half-maximal effect; nearly all actives have a fitted effect of over 75% in size
Target sequence (Q96KQ7 913-1193 limits assumed): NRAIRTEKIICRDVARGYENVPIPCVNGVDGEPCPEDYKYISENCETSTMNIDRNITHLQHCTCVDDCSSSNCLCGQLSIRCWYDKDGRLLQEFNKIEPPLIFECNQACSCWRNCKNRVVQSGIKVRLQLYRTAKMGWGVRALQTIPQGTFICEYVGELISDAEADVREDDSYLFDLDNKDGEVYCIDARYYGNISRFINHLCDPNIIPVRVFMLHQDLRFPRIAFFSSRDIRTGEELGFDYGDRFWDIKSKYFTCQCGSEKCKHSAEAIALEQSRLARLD
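Readings reflect AlphaScreen signal from monomethyl-H3K9 antibody detection. HMT at 20 nM; substrate b-H3K9 500 nM; cofactor SAM 20 uM; 2 h RT reaction; compounds tested as titrations in qHTS with 15 min preincubation.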
Sfp PPTase inh – qHTS Assay for Inhibitors of Bacillus subtilis Sfp phosphopantetheinyl transferase (PPTase); actives 3.5% (n = 310,000); Biochemical Sfp PPTase activity, qHTS; Potency, µM, without a hit: largest response in the series, negative = inhibition, usual class: inhibitors;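 also: the enzyme is Sfp with the accession as filed and its product quenches rhodamine fluorescence; potency is read from the fitted curve at half-maximal effect; 0% = enzyme reaction without inhibitor and -100% = no enzyme wells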
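Compounds were incubated with enzyme (final 15 nM) for 15 min at room temperature before substrate addition started the reaction. Fluorescence at 525 nm excitation, 598 nm emission was recorded immediately and after 30 minutes.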
VDR inh – Inhibitors of the vitamin D receptor (VDR): qHTS. Vitamin D3 receptor (Homo sapiens), P11473. VDR-SRC2-3 peptide fluorescence polarization, 2 h. Potency, µM, inactives show max response, negative = inhibition, hits mostly inhibitors. actives 0.93% (n = 400,000). AID 504847, 2011; also: potency is read from the fitted curve at half-maximal effect
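FP read-out; VDR + SRC2-3 coactivator peptide; 23 nl compound by pintool; 2 h RT incubation; reagents held at 4 deg C, protected from light.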
CCT modulator – High-Throughput Screening for Modulators of Cytosolic Chaperonin Activity. purified chaperonin ATPase assay, HTRF ADP detection, 30 min. actives 0.3% (n = 360,000). activity change, % (concentration not given with the values), hits read low; in the data active = activity change below about -30%
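Nucleotide hydrolysis assay: TRiC at 20–40 nM final (set by batch activity) with 10 uM ATP, 30 min at 37 °C, in presence of 76 uM compound. Detection by competitive ADP HTRF, 30 min ambient.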
PLK1 PBD block – qHTS for Inhibitors of PLK1-PDB (polo-like kinase 1 - polo-box domain): Primary Screen; Serine/threonine-protein kinase PLK1 (Homo sapiens), P53350; Plk1 PBD binding of FITC phosphopeptide, fluorescence polarization; Potency, µM, without a hit: max response, negative = inhibition, usual class: inhibitors; actives 2.8% (n = 360,000); AID 720504, 2013; also: potency is read from the fitted curve at half-maximal effect; series mostly up to about 57 µM; nearly all actives have a fitted effect of over 65% in size
MmCpn inh – Inhibitors of TCP-1 ring complex (TRiC) of Methanococcus maripaludis (MmCpn): qHTS; Chaperonin Mm-Cpn (Methanococcus maripaludis); purified Mm-Cpn ATPase, ADP Transcreener TR-FRET; Potency, µM (highest dose often 76.9 µM), for inactives: at the top dose activity, negative = inhibition, hits mostly inhibitors; actives 0.031% (n = 330,000); AID 504842, 2011; also: potency is read from the fitted curve at half-maximal effect; nearly all actives have a fitted effect of over 80% in size
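Purified archaeal chaperonin (25 nM final) was preincubated with compound for 10 min at 37°C, then ATP (10 uM final) was added for 30 min at 37°C in Tris pH 7.4/KCl/MgCl2/DTT buffer. ADP was quantified by HTRF Transcreener TR-FRET.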
Starred values were filed as active, the others as inactive; [ ] = remark or other dose. Hits are enriched below; roughly 10% of the tested compounds scored in any of these assays. Unless noted, calls follow the shape of the dose curve; as a rule, active = well fitted curve in the direction sought with a large enough effect; inconclusive = small, poorly fitted or top-dose-only effect, or another doubt; inactive = no such curve, though single readings can be large; an effect the other way counts as inactive or inconclusive. Unless noted, % is scaled to controls: 0 for no effect and ±100 for the full control effect.

`CCc1ccc(/C=N/n2c(C3CCCCC3)n[nH]c2=S)cc1` gave G9a inh 32µM*, Sfp PPTase inh inconclusive, VDR inh inconclusive, CCT modulator -3, PLK1 PBD block inconclusive and MmCpn inh 2%.
Screening COCCN(C(=O)CSc1nc2ccccc2c(=O)n1CC(C)C)c1c(N)n(Cc2ccccc2)c(=O)[nH]c1=O returned G9a inh inconclusive, Sfp PPTase inh -13%, VDR inh -15%, CCT modulator 0, PLK1 PBD block -12% and MmCpn inh -2%.
For C#CCOCCOCCOCCNc1nc(N2CCN(C(=O)[C@H](Cc3cc4ccccc4[nH]3)n3cc([C@@H](N)Cc4ccc(O)cc4)nn3)CC2)nc(N2CCN(C(=O)[C@H](Cc3cc4ccccc4[nH]3)n3cc([C@@H](N)CC(C)C)nn3)CC2)n1 the results were G9a inh inconclusive, Sfp PPTase inh 56µM*, VDR inh 38%, CCT modulator -2, PLK1 PBD block -9% and MmCpn inh 0%.
Screening CSc1ccc(/C=N/N2CCN(Cc3ccccc3)CC2)cc1 returned Sfp PPTase inh -3%, VDR inh 6%, CCT modulator 0, PLK1 PBD block -1% and MmCpn inh 0%.
For CSc1sc2ccccc2[n+]1CCCS(=O)(=O)[O-] the results were G9a inh 10µM*, Sfp PPTase inh 18µM*, VDR inh 35µM*, CCT modulator -2, PLK1 PBD block inconclusive and MmCpn inh -2%.
O=C(Nc1ccc(C(=O)OCc2cc(=O)n3c4c(sc3n2)CCCC4)cc1)c1ccc(Cl)cc1 was read as G9a inh -4%[12.7 µM] and VDR inh 12%.
Screening Cc1cccc(C)c1Nc1nnc(SCC(=O)c2ccc(Br)s2)s1 returned G9a inh -15%[59 µM], Sfp PPTase inh 2%, VDR inh inconclusive, CCT modulator 0, PLK1 PBD block 24µM* and MmCpn inh inconclusive.
`CCN(CC)c1ccc(NS(=O)(=O)c2ccc3c(c2)oc(=O)n3C)c(C)c1` gave G9a inh 40µM*, Sfp PPTase inh inconclusive, VDR inh -16%, CCT modulator -1, PLK1 PBD block -5% and MmCpn inh -4%.
`CCn1c(=O)c(C(=O)CN2c3ccccc3CC2C)c(N)n(Cc2ccccc2)c1=O` (stereo not given) gave G9a inh 22µM*, Sfp PPTase inh 7%, VDR inh -5%, CCT modulator 0, PLK1 PBD block -5% and MmCpn inh -1%.
Screening CCOC(=O)/C(C#N)=C1/C=Cc2ccccc2N1CC returned G9a inh -6%[59 µM], Sfp PPTase inh 11%, VDR inh 5%, CCT modulator -3, PLK1 PBD block -10% and MmCpn inh 1%.
Screening Oc1c(C(c2ccccc2Cl)N2CCN(Cc3ccccc3)CC2)sc2nc(-c3ccco3)nn12 (stereo not given) returned G9a inh inconclusive and VDR inh 9%.
`CC1CCC2C(=O)N3C(CCC(C)[C@@H]3c3ccc(Br)cc3)C(=O)N2C1c1ccc(Br)cc1` (stereo not given in full) gave Sfp PPTase inh -6%.
`CC(C)C(=O)OCc1cc(=O)n2nc(C3CCCCC3)sc2n1` gave G9a inh 10%[59 µM] and VDR inh 7%.
C[C@@]12CCC(OC(=O)c3ccccc3)CC1CCc1ccccc12 (stereo not given in full) was read as Sfp PPTase inh 2% and VDR inh 4%.
Screening CCCCCCOC(=O)C[N+](C)(C)CCOC1CC2CCC1(C)C2(C)C (stereo not given) returned G9a inh inconclusive, Sfp PPTase inh inconclusive, VDR inh 7%, CCT modulator 0, PLK1 PBD block -2% and MmCpn inh -3%.
